Results as given in PubChem BioAssay (NCI).
Compounds without any hit were thinned out: in the full panel of roughly 79,000, 15% have a hit. Rule as the data show it: active = growth inhibition above about 70%; inactive = the rest.

What was measured:
[1] = NCI Yeast Anticancer Drug Screen. Data for the rad50 strain (AID 155);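 also: 0% = growth of vehicle-only cultures of the same strain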; details: S. cerevisiae rad50 strain growth inhibition; at 50.0 µM; hits give high values
Procedure, shortened: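 Vehicle-treated cultures provide the reference for the growth inhibition reported for compound-exposed, repair-deficient yeast.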

[2] = NCI Yeast Anticancer Drug Screen. Data for the mec2-1 strain (AID 157); details: S. cerevisiae mec2-1 strain, at 50.0 µM, hits give high values
Procedure, shortened: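 mec2-1 yeast strain, carrying an alteration in DNA damage repair or cell cycle control, was exposed to compounds; growth inhibition was measured relative to vehicle-treated controls.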

[3] = NCI Yeast Anticancer Drug Screen. Data for the sgs1 mgt1 strain (AID 161);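 also: 0% = growth of cultures given vehicle only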; details: S. cerevisiae sgs1 mgt1 strain, at 50.0 µM, hits give high values
Procedure, shortened: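 Percent growth inhibition was derived by comparing compound-exposed mutant yeast with vehicle-exposed cultures. The strain carries alterations in DNA damage repair.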

[4] = NCI Yeast Anticancer Drug Screen. Data for the cln2 rad14 strain (AID 165);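 also: 0% = growth equal to vehicle treated cultures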; details: S. cerevisiae cln2 rad14 strain, at 50.0 µM, hits give high values
Procedure, shortened: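 Yeast carrying cln2 and rad14 alterations (cell cycle control and DNA damage repair) were exposed to compounds. Growth inhibition was measured against vehicle-treated controls.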

[5] = NCI Yeast Anticancer Drug Screen. Data for the bub3 strain (AID 167); details: S. cerevisiae bub3 mutant strain, at 50.0 µM, hits give high values
Procedure, shortened: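 Mutant yeast screening strain plus compound; vehicle-treated cultures serve as the 0% inhibition reference.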

[6] = NCI Yeast Anticancer Drug Screen. Data for the mlh1 rad18 strain (AID 175); details: S. cerevisiae mlh1 rad18 strain growth inhibition; at 50.0 µM; hits give high values
Procedure, shortened: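 Growth inhibition of the yeast strain was measured after compound exposure and expressed relative to vehicle-treated controls. The strain carries defined defects in DNA damage repair.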

Measured: growth inhibition

CSc1cc(C)c(OC(=O)Nc2cc(C)ccc2C)c(C)c1
inactive: [1] -3.45% | [2] 0.8% | [3] 3% | [4] 1% | [5] 33.2% | [6] 9.75%

Brc1ncnc2c1ncn2C1CCCO1 (stereo unspecified)
inactive: [1] -21.3% | [2] -12.8% | [3] -1.5% | [4] -29.6% | [5] 34.4% | [6] -32.2%

O=C1CC[C@@H](NC(=O)Cc2ccccc2)C(=O)N1
inactive: [1] -6.65% | [2] -19.3% | [3] -12.8% | [4] -6.75% | [5] 2.25% | [6] -9.1%

COc1ccc(C(O)c2ncccc2C)cc1OC (stereo unspecified)
inactive: [1] -0.3% | [2] 31.3% | [3] 20.1% | [4] -9.35% | [5] 24.8% | [6] 22.3%

Nc1ncnc2c1cnn2Cc1ccccc1
inactive: [1] 4.9% | [2] -7.3% | [3] 4.65% | [4] -3.75% | [5] 21.2% | [6] 2.35%

NC(Cc1ccc(OC(c2ccccc2)c2ccccc2)cc1)C(=O)O (stereo unspecified)
inactive: [1] 6.45% | [2] 4.9% | [3] 0.75% | [4] -10.7% | [5] -13.6% | [6] 28.8%

CCOc1ccc(S(=O)(=O)OCC)cc1
inactive: [1] -15.6% | [2] -14% | [3] -25.2% | [4] 1.35% | [5] -8.45% | [6] -19.6%

C=C1CN(C(=O)NCCCl)C1
inactive: [1] 10.6% | [2] 17.4% | [3] 4.15% | [4] -11.3% | [5] 4.1% | [6] -7.8%

CC(C)=CC(=O)OC1C2C(CC(C)C3C(O)CC(=O)C13C)OC(=O)C2C (stereo unspecified)
inactive: [1] -0.3% | [2] -44.3% | [3] -0.2% | [4] 17.8% | [5] -27.9% | [6] -16.9%

CCC(=O)Oc1ccc(CCC(C)=O)cc1
inactive: [1] -0.55% | [2] -6.35% | [3] -14.2% | [4] -38.9% | [5] -10.6% | [6] 30.5%

O=[N+]([O-])c1cc(C=NCCCCCCN=Cc2ccc(Cl)c([N+](=O)[O-])c2)ccc1Cl
inactive: [1] 6.9% | [2] -3.85% | [3] -9.75% | [4] -19.3% | [5] 4.35% | [6] -0.9%

O=C(c1ccccc1)C(c1ccccc1)C1(O)C(=O)Nc2ccc(Br)cc21 (stereo unspecified)
inactive: [1] 0.9% | [2] 7.35% | [3] -0.15% | [4] 16.1% | [5] 54.9% | [6] 7.1%

O=C1OC(Nc2ccccc2)C(Cl)=C1Cl (stereo unspecified)
inactive: [1] 38.1% | [2] 13.8% | [3] 22.5% | [4] 20.3% | [5] 6.2% | [6] -0.15%

CCOC(=O)C/C(C)=N\NS(=O)(=O)c1ccc([N+](=O)[O-])cc1
inactive: [1] 3.05% | [2] -16.5% | [3] 8.85% | [4] -30.1% | [5] 8% | [6] 2.45%

O=C(O)CCCC1(CCCC(=O)O)OCCO1
inactive: [1] 9.6% | [2] -4.45% | [3] -22.9% | [4] -60.5% | [5] -13.8% | [6] -2.8%

Cc1cc(C)nc(NS(=O)(=O)c2ccc(Nc3c4ccc(Cl)cc4nc4c(C(=O)NCCN(C)C)cccc34)cc2)n1
inactive: [1] 0% | [2] 13.8% | [3] -5.05% | [4] 1.4% | [5] 30.8% | [6] 6.95%

O=C(CNC(=O)C(CSC(c1ccccc1)(c1ccccc1)c1ccccc1)NC(=O)OCc1ccccc1)OCc1ccccc1[N+](=O)[O-] (stereo unspecified)
inactive: [1] 4.9% | [2] 8.85% | [3] -4.15% | [4] -7.95% | [5] -7.05% | [6] 20.1%

N#CCCC1(c2ccccc2)CCC/C(=C/c2ccccc2)C1=O (stereo unspecified)
inactive: [1] 11.8% | [2] 14.1% | [3] 1.7% | [4] 7.1% | [5] 17.4% | [6] 3%

O=c1c(C(=Nc2ccccc2)c2ccccc2)c[nH]n1-c1ccccc1
inactive: [1] -10.5% | [2] 6.9% | [3] -6% | [4] 17.6% | [5] -15.6% | [6] -12.1%

CC/C(=C(\CC)c1ccc(OC2C=CCCC2)cc1)c1ccc(OC2C=CCCC2)cc1 (stereo unspecified)
inactive: [1] 28.3% | [2] -4.7% | [3] 7% | [4] -2.55% | [5] -13.8% | [6] -0.1%

COc1ccc(/C=C2\N=C(NN)N=C2Cl)cc1
inactive: [1] -8.2% | [2] -30.9% | [3] 4.55% | [4] 23.4% | [5] -0.35% | [6] -13.3%

Cc1ccc(-n2cnc3c(=O)[nH]cnc32)cc1N
inactive: [1] -12.6% | [2] 5.45% | [3] 3.3% | [4] -9.9% | [5] -6.25% | [6] 11.2%

Nc1ncnc2c1ccn2Cc1c(Cl)cccc1Cl
inactive: [1] 2.05% | [2] -0.2% | [3] 7.1% | [4] -2.75% | [5] 23.9% | [6] 5.4%

Brc1ccc2nc(-c3ccccc3)c3ccccc3c2c1
inactive: [1] -13.7% | [2] -0.45% | [3] -2.35% | [4] -25.4% | [5] 14.8% | [6] -2.65%

COc1ccc(Nc2ccnc(N)n2)cc1
inactive: [1] 5.15% | [2] -27.4% | [3] 1.25% | [4] -0.35% | [5] 14.2% | [6] -13.2%

CC(=O)Nc1ccc(/C=C2\SC(=S)N(C=C(C#N)C#N)C2=O)cc1
inactive: [1] 3.95% | [2] 12.2% | [3] -10.4% | [4] 38.5% | [5] 15.2% | [6] -2.35%

CCCCc1ccc(Nc2nc(SC)c3[nH]cnc3n2)cc1
inactive: [1] 0.85% | [2] -17.6% | [3] 28.9% | [4] 16.1% | [5] 29.7% | [6] -37.7%

CCCCCCCCCCCCOc1ccc(Sc2ccc([N+](=O)[O-])cc2)cc1
inactive: [1] 30.2% | [2] 2.55% | [3] 35.1% | [4] -34.3% | [5] 5.1% | [6] 25.8%

c1ccc2[nH]c(CN3CCCCC3)cc2c1
inactive: [1] 7.15% | [2] -10.1% | [3] -8.95% | [4] -18.8% | [5] -13.2% | [6] 11.8%

O=C1C(=Cc2ccc(Cl)c(Cl)c2)C([O-])=C([P+](c2ccccc2)(c2ccccc2)c2ccccc2)C([O-])=C1[P+](c1ccccc1)(c1ccccc1)c1ccccc1
inactive: [1] -4.6% | [2] -44.6% | [3] -7.05% | [4] 5.15% | [5] -21.9% | [6] -19.6%

C=CCN1C=CC=C/C1=C\C=C(/C#N)C(=O)OCC
inactive: [1] 10.8% | [2] 12.7% | [3] 7.8% | [4] -15.2% | [5] -8.65% | [6] 7.35%

CCCCCCCCCCCCCCCC(=O)O (tested in a mixture with another compound)
inactive: [1] 7.65% | [2] -1.5% | [3] -18.2% | [4] 33.8% | [5] 12.1% | [6] -11.4%

O=C(NC(Cc1ccccc1)C(=O)O)Oc1ccc2ccccc2c1 (stereo unspecified)
inactive: [1] 2.9% | [2] 8.25% | [3] 6.1% | [4] -0.95% | [5] -4.8% | [6] -5.2%

CCCCNC(=O)NCCCC
inactive: [1] 5.85% | [2] 3.6% | [3] -5.75% | [4] -4.5% | [5] -2.65% | [6] -0.15%

CC(=O)OC1C/C(C)=C/CCC(C)/C=C/C2(C)CCC(C(C)(C)O)C12 (stereo unspecified)
inactive: [1] 1.7% | [2] -10.3% | [3] 11.9% | [4] 2.5% | [5] 14.1% | [6] 17.6%

CCCOC(=O)C1(C)CCC(=O)O1 (stereo unspecified)
inactive: [1] 3.7% | [2] 6.1% | [3] 23.4% | [4] -19.9% | [5] -13.2% | [6] -8.85%

COc1cc2ccccc2oc1=O
inactive: [1] 21.3% | [2] 8.85% | [3] 3.8% | [4] 15.2% | [5] 5.2% | [6] 21.6%

O=C1CCCNn2c(nc3ncccc3c2=O)N1
inactive: [1] 17.3% | [2] 37% | [3] 9% | [4] -20.6% | [5] 10.1% | [6] -41.1%

O=C1c2ccccc2-c2ccc([N+](=O)[O-])cc21
inactive: [1] 35.6% | [2] 5.8% | [3] -0.3% | [4] 8.65% | [5] -1.3% | [6] -2.85%

CCC(CC)(CC#N)C1CCCCC1
inactive: [1] -0.8% | [2] -0.35% | [3] -0.6% | [4] -13.8% | [5] -3.15% | [6] -8.2%

COc1ccc2ccccc2c1I
inactive: [1] 18.4% | [2] 1.4% | [3] 2.75% | [4] 10.7% | [5] 23.6% | [6] 9.45%
